# Most compounds without a hit are left out; they make up all but 8% or so of the library.
# KB-3-1 cytotox = qHTS assay for MDR1-selective chemotherapeutics: Primary screen using the parental adenocarcinoma cell KB-3-1. AID 1347075, 2019. 1.4% of 400,000 active. Potency, µM (top dose mostly 46.1 µM), most hits filed as cytotoxic. KB-3-1 viability, CellTiter-Glo ATP luminescence, 72 h; further: on the % scale 0 is the no-effect control and ±100 the full control effect; nearly all actives have a fitted effect of over 60% in size
#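 Using CellTiter-Glo luminescence, growth of non-resistant KB-3-1 adenocarcinoma cells is assessed 72 h after pin-tool compound addition at 37 °C. Normalized responses across the concentration series yield fitted curves.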
# MCF10A rereplic = A quantitative high throughput screen for small molecules that induce DNA re-replication in MCF 10a normal breast cells; MCF 10A DNA re-replication, Hoechst nuclear intensity, 48 h; Potency, µM (doses to about 46.1 µM), for the others: at the highest dose activity, positive = re-replication, hits mostly activators; 2.9% of 350,000 active; AID 624296, 2012; further: % of control where 0% means no effect; nearly all actives have a fitted effect of over 50% in size
# KB-V1 cytotox = qHTS assay for MDR1-selective chemotherapeutics: Primary screen using the drug-selected MDR subline cells KB-V1; 3.4% of 400,000 active; KB-V1 MDR cells viability, CellTiter-Glo, 72 h; Potency, µM (doses to about 46.1 µM), usual class: cytotoxic; AID 1347076, 2019; further: on the % scale 0 is the no-effect control and ±100 the full control effect; nearly all actives have a fitted effect of over 60% in size
#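 Luminescent ATP read-out (CellTiter-Glo, 10 min) measures survival of drug-selected KB-V1 MDR cells after 72 h, 37 degrees C compound exposure. Medium: phenol-red-free DMEM, 10% FBS. Values from fitted concentration-response curves.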
# HT1080-NT tox = qHTS for induction of synthetic lethality in tumor cells producing 2HG: qHTS for the HT-1080-NT fibrosarcoma cell line; HT-1080-NT fibrosarcoma viability, CellTiter-Glo ATP luminescence, 48 h; Potency, µM (series often up to 46.1 µM), for inactives: at the highest dose activity, negative = less viability, most hits filed as cytotoxic; 1.6% of 360,000 active;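 further: NT is the 2HG producing partner of a matched IDH1 knockdown line; 0% = DMSO-treated cells and -100% = media-only wells without cells; nearly all actives have a fitted effect of over 55% in size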
#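 Toxicity toward the 2HG-producing NT line was scored as %Activity, normalised to DMSO and no-cell wells, from CellTiter-Glo luminescence after 48 hours' treatment.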
# HT1080 IDH1KD tx = qHTS for induction of synthetic lethality in tumor cells producing 2HG: qHTS for the HT-1080-IDH1KD cell line; HT-1080 IDH1 knockdown viability, ATP luminescence, 48 h; Potency, µM (titrated, usually from 46.1 µM), inactives show at the top dose activity, negative = toxicity, hits mostly cytotoxic; 2% of 360,000 active; AID 686971, 2013;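 further: 0% = DMSO wells and -100% = cell-free medium wells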
#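 IDH1KD HT-1080 cells, 750/well, RPMI + 5% FBS; compound pinned after 2 h settling; 48 h, 37 °C; CellTiter-Glo luminescence; % activity normalised to DMSO and no-cell wells; curves fitted, classed by r2 and efficacy.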
# SW480 rereplic = A quantitative high throughput screen for small molecules that induce DNA re-replication in SW480 colon adenocarcinoma cells; AID 624297, 2012; 1.8% of 340,000 active; SW480 DNA re-replication, Hoechst DNA content imaging, 48 h; Potency, µM (series often up to 46.1 µM), without a hit: at the highest dose re-replication activation, most hits filed as activators; further: % of control where 0% means no effect; nearly all actives have a fitted effect of over 55% in size
#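 First, 250 cells per well were seeded. Next, compound or vehicle (23 nL) was pinned in, plates sat 48 hr at 37 C. Finally Hoechst was added for 40 min before fluorescence scanning.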
# Numbers without * were called inactive; i = inactive; ? = inconclusive; nt = not tested or not shown; ! = not confirmed by another sample; [ ] = another dose, or the depositor's remark. The call rests on the fitted dose curve; in most records, active means well fitted curve in the direction sought with a large enough effect; inconclusive means small, poorly fitted or top-dose-only effect, or another doubt; inactive means no such curve, though single readings can be large; an effect the other way counts as inactive or inconclusive. Potency means the concentration at half of the fitted maximal effect.
SMILES,KB-3-1 cytotox,MCF10A rereplic,KB-V1 cytotox,HT1080-NT tox,HT1080 IDH1KD tx,SW480 rereplic
COc1ccc(S(=O)(=O)NCc2ccccn2)cc1NC(=O)c1ccc(Cl)cc1,?,8.2µM*,?,?,?,?
O=C(CSc1nnc(-c2ccccc2)o1)c1cccc([N+](=O)[O-])c1,i,nt,i,nt,nt,nt
CCCc1c(C)nn(C(=O)/C(C#N)=N/Nc2ccccc2[N+](=O)[O-])c1C,i,0%,?,3%,-8%,1%
Cc1cc(-c2nc3ncccc3o2)ccc1NC(=O)c1ccc([N+](=O)[O-])o1,i,?,i,5%,9%,-13%
Cc1ccc(Sc2c(C#N)c(-c3ccccc3)nn2C)cc1,i,6.5µM*,i,?,?,?
CCc1ccc(-c2cc(C(=O)N/N=C/c3ccccn3)[nH]n2)cc1,i,?,i,-28%,-21%,-5%
COc1ccccc1C(C[N+](=O)[O-])c1c[nH]c2ccccc12 (stereo not given),?,?,?,15µM*,?,?
CCOC(=O)C1(CCOc2ccccc2)CCN(Cc2ccc3c(c2)OCCO3)CC1,i,?,i,18µM*,?,?
COCCNC(=O)c1cc2c(=O)n(C)c3ccccc3c2n1C,i,1%,?,10%,13%,2%
c1ccc2c(Nc3nnc(-c4ccncc4)s3)cccc2c1,i,-5%,15µM*,4%,-7%,-1%
Cc1cccc(C)c1C(O)c1ncc(-c2cccc(C(F)(F)F)c2)[nH]1 (stereo not given),i,nt,i,?,?,nt
Oc1oc(-c2ccco2)nc1C=Nc1cccc(Cl)c1,i,-3%,i,2%,3%,?
COc1ccc(CCn2c(C)cc(C(=O)CN3C(=O)C(=O)N(C4CCCC4)C3=O)c2C)cc1OC,i,0%,i,-18%,-18%,-40%
NC(=O)/C=C/C(=O)Nc1ccc(Cl)cc1,i,15µM*,i,-2%,?,18%
CCN1CCN(c2cc(C(C)(C)C)nc3c(-c4ccccc4)c(C)nn23)CC1,i,?,i,?,13µM*,6.5µM*
COCCNC(=O)c1[nH]c2cc(C)ccc2c1Sc1ccc(Cl)cc1,i,nt,i,nt,nt,nt
COc1ccc(CN(C)C(=O)c2cccc(S(=O)(=O)N3CCc4ccccc43)c2)c(OC)c1,18µM*,8%,?,-9%[9.24 µM],-12%,?
CCOC(=O)c1c(C)[nH]c(C)c1S(=O)(=O)N1CCC(C(=O)N2CCN(c3ccccc3)CC2)CC1,i,nt,i,nt,nt,nt
CCOC(=O)c1sc2nc(C)nc(N3CCCCC3C)c2c1C (stereo not given),i,18µM*,i,-20%,-28%,4%
Cc1ccc(-c2cc(-c3cccc(F)c3)n[nH]2)c(O)c1,i,?,i,?,?,9%
CCOc1ccc2[nH]c3c(N4CCC5(CC4)OCCO5)ncnc3c2c1,?,?,?,?,23µM*,?
Cc1cc(-n2c(C)cc(C(=O)CSc3[nH]c(=O)cc(C(F)(F)F)c3C#N)c2C)no1,i,?,i,-4%[9.24 µM],0%,3.3µM*
Cc1ccc(-c2cc(C(=O)N3CCCc4ccccc43)c3ccccc3n2)cc1,?,21µM*,23µM*,-3%,-1%,?
Clc1ccc(/C=C/c2ncc3ccccn23)cc1,i,18µM*,?,-13%,-18%,23µM*
COc1cc(OC)cc(C(=O)NNC(=O)c2ccc3ccccc3n2)c1,?,17%,?,?,21µM*,?
SMILES,KB-3-1 cytotox,MCF10A rereplic,KB-V1 cytotox,HT1080-NT tox,HT1080 IDH1KD tx,SW480 rereplic
OC[C@@H]1CN(Cc2ccccc2)C[C@H](n2cnc3c(NCc4ccc(F)cc4)ncnc32)O1,i,nt,?,-15%,6%,nt
COc1ccc(Nc2nnc(SCc3cn4c(C)cccc4n3)s2)cc1,12µM*,?,?,-15%,-23%,?
C[n+]1ccc(/C=C/c2ccccc2O)c2ccccc21,i,?,?,-6%,?,0%
COc1ccccc1C(=O)C1CCCN(C(=O)c2ccccn2)C1 (stereo not given),i,-2%,i,6%,6%,3%
O=C(O)c1ccccc1C(=O)Nc1cc(-c2ccccc2)[nH]n1,i,1%,i,4%,17%,-1%
COc1cc(SC)ccc1C(=O)Nc1ccc2c(c1)OCCO2,i,?,?,1.8µM*,?,24%
NS(=O)(=O)c1ccc(CCNC(=O)C2CCN(C(=O)Nc3ccccc3)CC2)cc1,i,4%,i,4%,-14%,?
CCOCCCn1c(=NC(=O)c2cccnc2)c(C(=O)OCC)cc2c(=O)n3ccccc3nc21,?,?,?,6%,9%,?
Cc1ccc(NC(=O)c2cccc(S(=O)(=O)N(C)c3ccccc3)c2)cc1S(=O)(=O)N1CCOCC1,?,-2%,5.2µM*,-4%,-15%,0%
Cc1ccccc1N1CCN(S(=O)(=O)c2ccccc2)CC1,?,1%,21µM*!,1%,-5%,0%
N#Cc1nc(Cc2ccccc2)oc1NCc1ccccc1,i,8%,?,1%,-4%,-2%
O=C(Nc1cccc(Cl)c1)C1=Cc2cc(Cl)ccc2OC1,i,13µM*,i,?,?,8%
N/C(=N\OC(=O)N1CCOCC1)c1ccc(Br)cc1,i,?,21µM*,?,-19%,?
CC[C@H]1C(c2ccc(F)cc2)=NN(c2ccccc2)[C@@H]1CO,i,6.5µM*,i,-1%,-1%,?
CCC1=Nc2cc(C(=O)NCC3CCCO3)ccc2Sc2ccc(Cl)cc21 (stereo not given),9.2µM*,12µM*,i,?,16µM*,?
CCOc1ccc(/C=N/NC(=O)C(O)c2ccccc2)c(O)c1 (stereo not given),i,8%,i,?,12µM*,?
